Source: PubChem
sEH activator – increases human soluble epoxide hydrolase activity. 91,000 compounds, 0.04% hits. purified human sEH enzymatic activity, activator screen. activation, % at 2 µM. P34913; in the data active = activation above about 37%
CYP2C19 inhib – blocks human cytochrome P450 2C19; P33261; inhibition, % at 5 µM; 96,000 compounds, 21% hits; CYP2C19 Supersomes, luciferin-H EGE luminescence, 30 min; AID 778;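 active = CYP2C19 inhibition above a set limit at 5 µM in the primary screen, cut at about 50% in these data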
Target sequence (P33261 whole entry, looked up): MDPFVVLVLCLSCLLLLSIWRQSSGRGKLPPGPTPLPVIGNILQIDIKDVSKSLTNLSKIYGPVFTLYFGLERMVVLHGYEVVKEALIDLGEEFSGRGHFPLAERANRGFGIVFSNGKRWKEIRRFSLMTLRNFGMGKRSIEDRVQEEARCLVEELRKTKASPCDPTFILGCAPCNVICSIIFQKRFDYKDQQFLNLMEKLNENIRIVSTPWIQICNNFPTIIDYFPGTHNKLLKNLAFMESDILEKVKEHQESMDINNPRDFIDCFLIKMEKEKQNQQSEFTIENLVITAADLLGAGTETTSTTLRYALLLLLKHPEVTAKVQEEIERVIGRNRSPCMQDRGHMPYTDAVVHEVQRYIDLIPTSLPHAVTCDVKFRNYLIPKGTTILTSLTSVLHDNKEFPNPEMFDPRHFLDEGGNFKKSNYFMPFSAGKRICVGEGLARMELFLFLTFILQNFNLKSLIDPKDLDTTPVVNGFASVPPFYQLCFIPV
CYP2C9 act – CYP2C9 (human) activation | recombinant CYP2C9, luciferin-H conversion, luminescence; active compounds read high; factor 1 = untreated enzyme, 0 = blocked | activation factor at 5 µM | 96,000 compounds, 1.4% hits;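 active = activation factor of 2 or more for CYP2C9 at a 5 µM dose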
CYP2C19 act – activators of human cytochrome P450 2C19 | P33261 | recombinant CYP2C19, luciferin-H EGE luminescence; active compounds read high; 0 = fully inhibited enzyme, 1 = untreated enzyme | activation factor at 5 µM | 96,000 tested, under 10 active | AID 1025;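 active = activation factor of at least 2 at 5 µM in the primary screen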
sEH inhibitor – inhibitors of human soluble epoxide hydrolase. inhibition, % at 2 µM. AID 707. P34913. 91,000 compounds, 0.34% hits. recombinant human sEH enzymatic activity assay; in the data active = inhibition above about 80%
CYP2C9 inh – blocks human cytochrome P450 2C9; P11712; CYP2C9 Supersomes, luciferin-H conversion, luminescence; inhibition, % at 5 µM; 96,000 compounds, 20% hits; AID 777;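 active = blocking of liver enzyme CYP2C9 beyond about 50% at 5 µM, limit read from the data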
Of the large screens only hits and unclear results are named; the others gave an inactive call. An excerpt weighted towards active compounds, which were near 27% of everything screened.

COc1ccc(C(=O)CSc2nnc(-c3ccc(C)cc3)o2)cc1	none
COc1ccc(C)cc1S(=O)(=O)Nc1ccc(F)c(Cl)c1	none (no result: CYP2C19 inhib, CYP2C9 act, CYP2C19 act, CYP2C9 inh)
Cc1nc(-c2ccccc2)cs1	none
c1ccc(-c2noc(-c3cccnc3)n2)cc1	none
O=C(c1ccncc1)N(Cc1cc2ccccc2[nH]c1=O)C1CCCCC1	CYP2C19 inhib 90, CYP2C9 inh 74
COc1cccc(Cn2nnc3c(=O)[nH]c(C4CCCN(C(=O)c5ccccc5Cl)C4)nc32)c1 (stereo unspecified)	CYP2C9 inh 83
CNc1nc(SCC(=O)OC)nc(N2CCOCC2)n1	none (no result: sEH activator, sEH inhibitor)
CCN(CC)CCCN(C(=O)c1cccs1)c1nc(-c2ccc(OC)cc2)cs1	none
Nc1nnc(SCc2cc3c(cc2Cl)OCO3)s1	CYP2C19 inhib 69.7
Cc1ccc(C(C#N)c2ccc(C(=O)c3ccc(F)cc3)cc2)cc1 (stereo unspecified)	CYP2C9 inh 59.7
O=C(Cn1nnc(-c2ccccc2Cl)n1)N1CCN(S(=O)(=O)c2ccc(Cl)cc2)CC1	none (no result: sEH activator, sEH inhibitor)
CC(=O)N(Cc1ccc(F)cc1)C1=C(NCCc2ccccc2)C(=O)c2ccccc2C1=O	CYP2C19 inhib 98.7, CYP2C9 inh 95.4
O=C(c1ccc2c(c1)OCCO2)C1CCN(S(=O)(=O)c2ccc(F)cc2)CC1	none
CCC(=O)N/C(=N/c1nc(C)cc(C)n1)Nc1cccc(OC)c1	none
CCCC(=O)c1cc(F)c(N2CCN(C(=O)OCC)CC2)cc1C	none
CC1CCOC2(O1)C(=O)N(CN1CCN(c3cccc(Cl)c3)CC1)c1ccccc12 (stereo unspecified)	none
CCOC(=O)C1CCCN(CC(=O)Nc2c(C(=O)OC)[nH]c3ccc(Cl)cc23)C1 (stereo unspecified)	CYP2C19 inhib 90.8, CYP2C9 inh 90.6
CCCSc1nn2c(=O)c3ccccc3nc2s1	CYP2C19 inhib 79
COc1cccc(CNS(=O)(=O)c2cc(Br)cc3c2N(C(C)=O)C(C)C3)c1 (stereo unspecified)	CYP2C19 inhib 74.3, CYP2C9 act 2.1
COc1ccc2cnn(CCOc3ccccc3)c(=O)c2c1OC	none
O=C(Nc1ccc2nc(-c3cccnc3)[nH]c2c1)c1ccco1	none (no result: sEH activator, sEH inhibitor)
CCCOC(=O)c1ccc(NC(=O)COC)cc1	none
COc1cc(/C=N/n2cnnc2)ccc1OCCOc1ccccc1	CYP2C19 inhib 82, CYP2C9 inh 58
Cc1ccc2sc(-c3ccc(NC(=O)c4cc(-n5cnnc5)ccc4Cl)cc3)nc2c1	none
Cc1ccc(-n2ncc3c(=O)n(Cc4ccccn4)cnc32)cc1C	none
O=C1CC(Sc2ncccn2)C(=O)N1c1ccccc1C(F)(F)F (stereo unspecified)	CYP2C19 inhib 59
N#CC1=C(N)NC(SCC(=O)Nc2ccc(Br)cc2)=C(C#N)C12CCCCC2	CYP2C19 inhib 99.5, CYP2C9 inh 96.1
Cc1ccc(C(=O)Cn2cnc3ccccc3c2=O)cc1	none (no result: CYP2C19 inhib, CYP2C9 act, CYP2C19 act, CYP2C9 inh)
Cc1nc(SCC(=O)NCC2CCCO2)c2oc3ccccc3c2n1 (stereo unspecified)	CYP2C19 inhib 52
CCc1nc(N2CCN(C(=O)c3ccco3)CC2)c2oc3ccccc3c2n1	CYP2C19 inhib 94.7, CYP2C9 inh 91.8
CC(=O)N1c2c(cc(Br)cc2S(=O)(=O)N2CCN(c3ccccn3)CC2)CC1C (stereo unspecified)	CYP2C9 inh 67.1
Cc1ccc(N(CC(=O)O)S(C)(=O)=O)cc1Cl	none
Cc1cc2oc(=O)cc(CN3CCCCC3)c2cc1C(C)C	none
Cc1cc(NC(=O)CSc2cn(C)c3ccccc23)no1	CYP2C19 inhib 94.8
CCCC(=O)c1cc(-c2nc3ccccc3n2C)n(C)c1	none
CCOC(=O)c1c(C)n(C)c2ccc(OC(C)=O)cc12	none (no result: CYP2C19 inhib, CYP2C9 act, CYP2C19 act, CYP2C9 inh)
CN(C)c1nc(SCCOC(=O)Nc2ccccc2)nc(N(C)C)n1	CYP2C19 inhib 98.7, CYP2C9 inh 67.8
Cc1cc(C)cc(NC(=O)c2nccnc2C(=O)O)c1	none
CCN(CC)C(=O)CSc1ncnc2c(-c3cccs3)nsc12	none
Cc1cccc(C)c1NC(=O)Cn1c(CN2CCCCC2)nc2ccccc2c1=O	none (no result: CYP2C19 inhib, CYP2C9 act, CYP2C19 act, CYP2C9 inh)
CN(C(=O)NC(=O)C1=C(N2CCOCC2)/C(=C/c2ccccc2)CC1)S(C)(=O)=O	none
Cc1nc2ccccc2n1CCc1nc2c3ccccc3nc(SCC(=O)NCc3ccco3)n2n1	CYP2C9 inh 72
O=C(c1ccco1)N1CCCC(c2ccccc2)C1 (stereo unspecified)	none
CNc1nc(NCCOC23CC4CC(CC(C4)C2)C3)nc(OCC(F)(F)F)n1	none
CCOc1cc(C)c(S(=O)(=O)Nc2ccc(Cl)cn2)cc1C	CYP2C19 inhib 78.2, CYP2C9 inh 94.9 (no result: sEH activator, sEH inhibitor)
COC(=O)c1ccccc1OC(=O)c1ccc(Br)o1	CYP2C19 inhib 75.5
CCc1c(O)nc(SCC(=O)Nc2ccc(C)cc2)n(C2CCCCC2)c1=O	none (no result: sEH activator, sEH inhibitor)
COc1cc(/C=N\Nc2ccc([N+](=O)[O-])cc2)ccc1OCC(=O)Nc1ccc(C)c(C)c1	none
Cc1csc(NC(=O)CCCSc2nc3ccccc3s2)n1	CYP2C19 inhib 88, CYP2C9 inh 52
Cc1ccccc1-c1nc(-c2cccnc2)no1	CYP2C19 inhib 62
COCc1cc(C)nc(SCC(=O)Nc2ccc3c(c2)OCO3)c1C#N	CYP2C19 inhib 75.7
CC(C)(C)Cc1nc2ccccc2n1CCc1ccccc1	CYP2C19 inhib 85
CC(C)NC(=O)c1ccccc1NC(=O)CS(=O)(=O)Cc1ccccc1	CYP2C9 inh 80
COc1cccc(NC(=O)CC2(CC(=O)O)CCCC2)c1	none
COc1cc(C(=S)N2CCCC2)cc(OC)c1O	CYP2C19 inhib 61
Cc1cc(C)c(S(C)(=O)=O)c(Oc2ccc(C(C)(C)C)cc2)n1	CYP2C9 inh 85.6
Cc1[nH]c2ccccc2c1C(=O)CSc1nc2ccccc2[nH]1	none
O=C(c1ccco1)N1CCN(CCOCCOc2cccc3ccccc23)CC1	CYP2C19 inhib 68.1, CYP2C9 inh 56.6
COc1cccc(-c2nnn(CC(=O)Nc3cc(OC)c(NC(=O)c4ccco4)cc3OC)n2)c1	CYP2C9 inh 54
Cc1ccc(S(=O)(=O)N2CCN(S(=O)(=O)N3CCCCC3)CC2)c(C)c1	none
Cc1nn(C)c2ncc(C(=O)c3cc(F)ccc3O)cc12	CYP2C19 inhib 95.2, CYP2C9 inh 68.0
O=C(N/C=N/O)C1=NOC(CNc2ncc(C(F)(F)F)cc2Cl)C1 (stereo unspecified)	CYP2C19 inhib 77
COc1cc(C2C3C(C)N(C)C(=O)N(C)C3N(C)C(=O)N2C)ccc1O (stereo unspecified)	CYP2C19 inhib 87
COc1cccc(OCc2nc3c4cnn(-c5ccccc5)c4ncn3n2)c1	CYP2C19 inhib 53.2
O=C(NS(=O)(=O)c1ccccc1)c1ccccc1F	none
O=c1[nH]c2ccccc2nc1Cc1ccccc1	CYP2C19 inhib 55.5
